In PubChem BioAssay AID504853 (Southern Research Specialized Biocontainment Screening …, 2011):
Results with a measured potency or affinity are listed apart. Activity calls are given as the source filed them. How the calls were made is not given here.

Assay: HepG2 cell cytotoxicity, dose response, cytotoxicity control, set 3 (AID 504853)
Details: series mostly up to 50 µM

SMILES | outcome
CC(C)CCNC(=O)CSc1nc2c(c(=O)[nH]1)CCC2 | inactive
Cc1cc(=O)[nH]c(SCC(=O)NC2CCCCC2)n1 | inactive
COC(=O)C(C)Oc1ccc(Cc2ncc(C(F)(F)F)cc2Cl)cc1 (stereo unspecified) | inactive
CCOC1OC(=O)C(Cl)=C1Nc1ccccc1C (stereo unspecified) | inactive
Cc1cccc(/C=C/C(=O)c2ccc([N+](=O)[O-])o2)c1 | inactive
Nc1cc(=O)[nH]c(SCC(=O)NC2CCCCC2)n1 | inactive
Cc1nc(SCC(=O)NCCC(C)C)[nH]c(=O)c1C | inactive
COC(=O)c1ccc(CNc2c(N3CCCC3)c(=O)c2=O)cc1 | inactive
CC(C)NC(=O)CSc1nc2ccccc2c(=O)[nH]1 | inactive
CCOC(=O)CSc1nc(C)c(C)c(=O)[nH]1 | inactive
Cc1cnc(SCC(=O)NC2CCCCC2)[nH]c1=O | inactive
CN(C(=O)CSc1nc2ccccc2c(=O)[nH]1)C1CCCCC1 | inactive
CC(Sc1nc2ccccc2c(=O)[nH]1)C(=O)NC1CCCCC1 (stereo unspecified) | inactive
CCSc1nc2ccccc2c(=O)[nH]1 | inactive
NC(=O)CSc1nc2ccccc2c(=O)[nH]1 | inactive
O=C(CSc1nc2ccccc2c(=O)[nH]1)NC1CCCC1 | inactive
O=C(CSc1ccccn1)NC1CCCCC1 | inactive
CNC(=O)CSc1nc2ccccc2c(=O)[nH]1 | inactive
O=C(CSc1nc2c(c(=O)[nH]1)CCC2)NC1CCCCC1 | inactive
CC1CCN(C(=O)CSc2nc3ccccc3c(=O)[nH]2)CC1 | inactive
COc1cccc(NC(=O)CSc2nc3ccccc3c(=O)[nH]2)c1 | inactive
O=C(CSc1nc2ccccc2c(=O)[nH]1)N1CCOCC1 | inactive
CCC(Sc1nc2ccccc2c(=O)[nH]1)C(=O)NC1CCCCC1 (stereo unspecified) | inactive
Cc1nc(SCc2ccccc2Cl)[nH]c(=O)c1C | inactive
Cc1[nH]c(=S)[nH]c(=O)c1C | inactive
Cc1nc(SCC(=O)NC2CCCC2)[nH]c(=O)c1C | inactive
